The source made the active and inactive calls.

Test [1] concerns Human papillomavirus type 1a protein E7 (residues 44-93). The test is described as follows: HPV1a E7 fragment binders on microarrays, primary screen, biochemical, small-molecule microarray, residues 44-93, 635 nm fluorescence (AID 1108).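 Also: E7 fragment applied at 1 µg/mL in TBST for 1 h at 4 C; score combines spot fluorescence with its signal to noise ratio.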 The conditions noted are these: small-molecule microarray binding, fluorescence 635 nm; higher = more signal.
A short description of test [2]: modulators of HCV replicon luciferase signal, primary screen, HCV replication inhibitor project, Huh7 cells, luciferase reporter (AID 1109).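 Also: huh7 hepatoma cells harbouring a luciferase neomycin HCV replicon reporter; luciferase luminescence as measure of HCV replicon replication; test concentration not given here.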 The conditions noted are these: 48 h, higher = more signal.
Test [3] has as its target Left-right determination factor 2 (Homo sapiens) (UniProt O00292). As to the kind of experiment: LEFTY2 binders on small-molecule microarrays, primary screen, biochemical, small-molecule microarray, 635 nm fluorescence scan (AID 1110). The conditions noted are these: LEFTY2 binding, higher = more signal.
Test [4] deals with Calmodulin-1 (Homo sapiens) (UniProt P0DP23). As to the kind of experiment: CALM1 binders on microarrays, EGTA buffer, profiling panel, biochemical, small-molecule microarray, Cy5-labelled CALM1 (AID 1111).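 Also: labelled calmodulin applied in Tris saline Tween buffer holding calcium plus EGTA and DTT.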 The conditions noted are these: Cy5-CALM1 binding fluorescence, higher = more signal.
Test [5] has the same target. The test is described as follows: calcium-bound CALM1 binders on microarrays, profiling panel, artefact control for SMM control-protein annotation, biochemical, small-molecule microarray, Cy5-labelled CALM1, plus calcium (AID 1112).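 Also: score merges spot fluorescence with signal to noise from triplicate slides.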 The conditions noted are these: Cy5-CALM1 binding fluorescence, higher = more signal.
Test [6] can be described thus: small-molecule microarray binders of probe aWnt5a, primary screen, biochemical, biotinylated probe, 635/667 nm fluorescence (AID 1113).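 Also: score merges 667 nm fluorescence intensity with signal-to-noise per printed feature.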 The conditions noted are these: higher = more signal.
Test [7] can be described thus: small-molecule microarray binders of probe aShh, primary screen, biochemical, biotinylated probe, 635/667 nm fluorescence (AID 1114).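 Also: probe is biotin-labelled aShh protein from a stem cell growth factor screen; measures binding of labelled protein to compounds printed on the slide; score merges feature fluorescence at 667 nm with signal-to-noise.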 Conditions: higher = more signal.
Test [8] can be described thus: small-molecule microarray binders of probe aNog, primary screen, biochemical, biotinylated probe, 635/667 nm fluorescence (AID 1115).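 Also: probe is biotinylated aNog protein used at 0.15 µg/mL for 1 h at 4 C; z-score combines 667 nm fluorescence of each spot with its signal to noise.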 The conditions noted are these: higher = more signal.
Test [9] concerns the target Torsin-1A-interacting protein 1 (Homo sapiens) (UniProt Q5JTV8). The test is described as follows: LAP1 binders from COS7 cell lysate, primary screen, small-molecule microarray, 635/667 nm fluorescence (AID 1116). Conditions: COS7-hLAP1 lysate binding, 635 nm fluorescence, higher = more signal.
Test [10] addresses Alpha-bungarotoxin (Bungarus multicinctus) (UniProt P60615). The test is described as follows: alpha-bungarotoxin binders on microarray, profiling panel, artefact control for SMM control protein annotation, biochemical, small-molecule microarray, Alexa647 label, 635/667 nm fluorescence (AID 1117). Conditions: alpha-BTX-A647 binding fluorescence, higher = more signal.
For test [11], the target named is Albumin (Bos taurus) (UniProt P02769). As to the kind of experiment: bovine serum albumin binders on microarray, profiling panel, artefact control for SMM control protein annotation, biochemical, small-molecule microarray, Alexa647 label, 635/667 nm fluorescence (AID 1118).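 Also: score merges 667 nm emission intensity and signal-to-noise per printed compound spot.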 Conditions: BSA-A647 binding, fluorescence 635 nm, higher = more signal.
Test [12] can be described thus: small-molecule microarray binders of probe aXIP, primary screen, biochemical, NeuroSMM set, 635/667 nm fluorescence (AID 1119).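 Also: probe is the protein aXip251-270 applied at 1 µg/mL to compound-printed slides; binding of probe to printed compounds measured as 667 nm fluorescence plus signal to noise.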 Conditions: higher = more signal, called active from +8 up or from −8 down.
Test [13] is described as follows: small-molecule binders of probe aNOTCH3, primary screen, biochemical, small-molecule microarray, 635/667 nm fluorescence (AID 1120).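 Also: probe is a biotin-tagged antibody raised against NOTCH3 rather than NOTCH3 protein; score merges spot fluorescence near 667 nm with spot signal to noise.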 The conditions noted are these: higher = more signal.
Test [14] can be described thus: small-molecule binders of probe aNOTCH2, primary screen, biochemical, small-molecule microarray, 635/667 nm fluorescence (AID 1121).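 Also: score merges feature fluorescence read at 667 nm with its signal to noise.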 Conditions: higher = more signal.
The target of test [15] is Carbonic anhydrase 2 (Homo sapiens) (UniProt P00918). The test is described as follows: CAII small-molecule binders, profiling panel, biochemical, small-molecule microarray, Alexa647-labelled CAII (AID 1122). The conditions noted are these: CAII-A647 binding fluorescence, higher = more signal.
Test [16] in a line: COS7 lysate on small-molecule microarray, probe aHis, 635 nm (AID 1123).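 Also: z-score combines 667nm fluorescence intensity with signal-to-noise per printed compound spot.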 The conditions noted are these: COS7 cell lysate, fluorescence, higher = more signal.
A short description of test [17]: compound binding in COS7 lysate, probe aLAP1, primary screen, cell lysate, small-molecule microarray (AID 1124).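 Also: lysate comes from COS7 cells expressing LAP1 and is applied at 0.3 µg/mL; score merges spot fluorescence near 667 nm with signal-to-noise over triplicate slides.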 Conditions: probe aLAP1, fluorescence, higher = more signal.
Test [18] has as its system Sam68 (KHDRBS1). As to the kind of experiment: Sam68 small-molecule binders, primary screen, biochemical, small-molecule microarray, 635 nm fluorescence (AID 1125).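 Also: score merges 667 nm channel intensity with signal to noise over triplicate slides.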 The conditions noted are these: small-molecule microarray binding, higher = more signal.
Test [19] has as its system Chordin-like protein 2 (CHRDL2). As to the kind of experiment: CHRDL2 small-molecule binders, primary screen, biochemical, small-molecule microarray, 635 nm fluorescence (AID 1126).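 Also: printed compound slides probed with Chrdl2 protein at 4 µg/mL for 1 h at 4 C; score merges 667 nm emission intensity with signal to noise over three replicate slides.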 Conditions: small-molecule microarray binding, fluorescence 635 nm; higher = more signal.
The target of test [20] is Concanavalin-A (Canavalia ensiformis) (UniProt P02866). The test is described as follows: ConA small-molecule binders, primary screen, artefact control for SMM control protein annotation, biochemical, small-molecule microarray, Alexa647 label, 635 nm (AID 1127).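 Also: z combines 667 nm emission intensity with signal-to-noise across three replicate slides.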 Conditions: ConA-A647 binding fluorescence, higher = more signal.
Sequence of Concanavalin-A (Canavalia ensiformis) (P02866 whole entry, looked up): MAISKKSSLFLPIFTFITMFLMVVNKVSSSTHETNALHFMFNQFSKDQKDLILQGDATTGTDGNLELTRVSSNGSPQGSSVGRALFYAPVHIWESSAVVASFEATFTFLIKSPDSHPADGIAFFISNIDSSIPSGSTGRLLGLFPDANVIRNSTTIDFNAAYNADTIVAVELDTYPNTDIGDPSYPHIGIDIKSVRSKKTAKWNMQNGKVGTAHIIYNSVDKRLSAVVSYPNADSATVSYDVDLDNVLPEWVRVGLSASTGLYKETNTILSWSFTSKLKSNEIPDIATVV

Sequence of Torsin-1A-interacting protein 1 (Homo sapiens) (Q5JTV8 whole entry, looked up): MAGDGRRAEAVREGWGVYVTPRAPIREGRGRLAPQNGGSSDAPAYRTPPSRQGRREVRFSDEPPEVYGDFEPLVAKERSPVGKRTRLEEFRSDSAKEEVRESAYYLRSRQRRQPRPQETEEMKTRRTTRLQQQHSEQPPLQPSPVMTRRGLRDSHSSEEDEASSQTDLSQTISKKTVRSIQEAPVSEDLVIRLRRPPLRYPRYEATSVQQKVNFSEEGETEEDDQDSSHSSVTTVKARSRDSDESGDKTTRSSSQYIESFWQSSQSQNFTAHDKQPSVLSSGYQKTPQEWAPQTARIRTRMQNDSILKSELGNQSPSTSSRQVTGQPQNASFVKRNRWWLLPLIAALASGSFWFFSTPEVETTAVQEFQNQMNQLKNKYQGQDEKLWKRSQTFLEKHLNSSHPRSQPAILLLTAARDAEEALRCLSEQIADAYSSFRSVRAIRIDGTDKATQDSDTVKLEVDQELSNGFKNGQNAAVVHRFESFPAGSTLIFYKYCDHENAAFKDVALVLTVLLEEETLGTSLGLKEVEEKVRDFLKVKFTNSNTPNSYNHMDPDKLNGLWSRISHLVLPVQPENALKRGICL
Sequence of Albumin (Bos taurus) (P02769 whole entry, looked up): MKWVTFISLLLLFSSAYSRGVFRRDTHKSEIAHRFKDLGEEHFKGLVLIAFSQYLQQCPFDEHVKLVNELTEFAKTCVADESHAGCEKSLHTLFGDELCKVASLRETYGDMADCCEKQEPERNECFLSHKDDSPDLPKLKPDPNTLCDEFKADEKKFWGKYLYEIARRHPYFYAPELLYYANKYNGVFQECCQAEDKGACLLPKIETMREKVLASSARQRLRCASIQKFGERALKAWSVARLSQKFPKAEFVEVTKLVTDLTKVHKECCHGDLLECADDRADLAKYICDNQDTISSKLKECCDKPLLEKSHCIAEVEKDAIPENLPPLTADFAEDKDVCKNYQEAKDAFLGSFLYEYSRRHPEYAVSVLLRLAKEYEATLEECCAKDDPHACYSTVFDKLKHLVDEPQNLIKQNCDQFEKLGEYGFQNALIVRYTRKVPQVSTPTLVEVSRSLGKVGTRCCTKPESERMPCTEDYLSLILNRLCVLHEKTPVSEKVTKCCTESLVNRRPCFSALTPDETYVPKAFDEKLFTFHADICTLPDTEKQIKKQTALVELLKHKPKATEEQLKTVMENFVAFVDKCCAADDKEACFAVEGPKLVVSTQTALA
Sequence of Left-right determination factor 2 (Homo sapiens) (O00292 whole entry, looked up): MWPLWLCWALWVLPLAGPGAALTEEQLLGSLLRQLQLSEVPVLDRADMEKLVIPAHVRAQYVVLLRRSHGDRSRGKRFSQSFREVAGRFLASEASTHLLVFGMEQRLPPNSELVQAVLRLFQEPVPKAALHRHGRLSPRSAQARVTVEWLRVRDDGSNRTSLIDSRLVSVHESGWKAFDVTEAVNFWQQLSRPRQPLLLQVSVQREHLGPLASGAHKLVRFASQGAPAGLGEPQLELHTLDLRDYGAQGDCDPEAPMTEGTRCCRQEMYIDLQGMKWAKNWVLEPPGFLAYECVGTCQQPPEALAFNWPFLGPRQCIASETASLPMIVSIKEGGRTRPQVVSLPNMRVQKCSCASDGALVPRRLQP
Sequence of Alpha-bungarotoxin (Bungarus multicinctus) (P60615 whole entry, looked up): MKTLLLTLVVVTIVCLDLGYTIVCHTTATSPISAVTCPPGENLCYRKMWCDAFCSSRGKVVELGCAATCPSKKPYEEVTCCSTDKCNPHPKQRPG

For `O=C1OCCC=C[C@H]2OC34C=CCN(c5ccc(Cl)cc5)C(=O)[C@H]3N(CCCCCCO)C(=O)[C@@H]4C12` (stereo not given in full), the composite z-score in test [1] was -0.344; in test [3], -1.25; in test [4] it was -0.869; in [5], -0.593; in test [6], -0.152; in test [7], -0.109. Also, the composite z-score in test [8] was 0.0422; in test [9] it was -0.307; in test [10] it was -1.35; in test [11] it was -0.418; in test [13], -0.122; in test [14], -0.218. In addition, the composite z-score is 0.802 in test [15]; -0.328 in [16]; -0.256 in [17]; -0.156 in test [18]; -1.16 in test [19]; -0.941 in test [20]. In addition, in test [2], the z-score is -0.476. In addition, the composite Z-score in test [12] is 0.318 (inactive).

With `C=CCC(OC(C)=O)[C@@H]1[C@@H](N(Cc2ccc(-c3ccccc3)cc2)C(=O)c2ccc(C)cc2)c2cc(OCCCO)ccc2N1C(=O)Cc1ccc2ccccc2c1` (stereo not given in full), the composite z-score is -0.579 in [1]; -0.0611 in [3]; -0.117 in [4]; 0.53 in test [5]; -0.0794 in test [6]; -0.349 in test [7]. The composite z-score in test [8] was 0.0127; in test [9], 1.68; in test [10], 0.0941; in test [11], 0.233; in [13], -0.0362; in [14], -0.159. The composite z-score in [15] was -0.14; in [16], 0.772; in test [17] it was -0.0769; in [18], -0.106; in test [19], 0.248; in test [20] it was 0.202. In [2], this compound returned a z-score of -0.588. Moreover, the composite Z-score in [12] was -0.645 (inactive).

Take `COCC1=C2[C@@H](CCc3ccccc3)OB(O)C[C@@H]2[C@@H]2C(=O)N(C)C(=O)[C@@H]2C1`: the composite z-score was -0.152 in test [1]; 0.211 in [3]; -0.344 in test [4]; -0.294 in test [5]; -0.0405 in test [6]; -0.138 in test [7]. Also, the composite z-score was -0.205 in test [8]; 0.226 in test [9]; -0.273 in test [10]; 0.229 in [11]; -0.0918 in test [13]; -0.108 in [14]. In addition, the composite z-score was 0.21 in test [15]; 0.06 in test [16]; -0.179 in test [17]; 0.106 in test [18]; 0.5 in [19]; -0.141 in test [20]. The same compound returned a z-score in [2] of -1.2. In addition, in [12], the composite Z-score is 0.289 (inactive).

`C=CCNC(=O)[C@@H]1[C@H]2C(=O)O[C@H](c3ccccc3)[C@H](c3ccccc3)N2[C@H](c2ccc(OCCO)cc2)[C@@]12C(=O)N(C(=O)OCCOC)c1ccc(C#CCCO)cc12`: the composite z-score in test [1] is 1.33; in [3], 0.909; in test [4], 0.88; in test [5], -0.381; in [6] it was 0.0229; in test [7], -0.0769. In addition, the composite z-score in test [8] is -0.519; in [9], 0.262; in test [10], 1.35; in test [11] it was 0.474; in test [13] it was 0.0422; in test [14], -0.0677. Also, the composite z-score in test [15] was 0.576; in test [16], 1.23; in test [17] it was 0.659; in [18], 1.27; in test [19] it was 0.528; in [20], 1.11. The z-score in test [2] was -0.459. In addition, the composite Z-score in [12] was 0.365 (inactive).

Consider `COCC(=C=CC[C@@H](O)c1ccc(OCCO)cc1)CCO`, for which the composite z-score in test [1] was 0.862; in [3] it was -0.144; in test [4], -0.0954; in [5], -0.102; in test [6], -0.0643; in test [7], 0.0639. In addition, the composite z-score in [8] was -0.197; in test [9] it was 0.506; in test [10], 0.0305; in test [11] it was -0.201; in test [13] it was -0.17; in test [14], -0.0859. Besides, the composite z-score is 0.838 in [15]; 1.25 in test [16]; 0.83 in test [17]; 0.847 in test [18]; 0.136 in test [19]; -0.139 in [20]. This compound also yielded a z-score in [2] of -0.766. Besides, the composite Z-score in [12] is 1.21 (inactive).

As for `O=C1NC(=O)C2C1C=CC(C(O)c1ccccn1)N2Nc1ccc(Cl)cc1Cl` (stereo not given), the composite z-score in [1] is 0.553; in test [3] it was 0.0905; in test [4] it was 1.46; in [5], 0.819; in test [6] it was -0.16; in test [7], 0.171. Besides, the composite z-score in test [8] is 0.383; in test [9] it was 0.422; in test [10] it was -0.0671; in test [11] it was 1.02; in [13], 0.0773; in test [14], 0.0554. The composite z-score in test [15] was 0.815; in [16], 3.23; in test [17], 0.048; in test [18], 0.25; in test [19], -0.44; in test [20], 0.786. The z-score in test [2] worked out at 0.812. Further, the composite Z-score in test [12] is 0.222 (inactive).

Values taken from PubChem BioAssay.
